Results from the supplement of paper PMC6555819.

System: RARg:RXRa (NR concentration 270 nM, RXRa partner concentration 90 nM)
Test: PBM binding z-score (relative to random genomic background probes); higher = stronger binding; sequences stand for … in GC…GCGATTGACAGCGTAGAATGAAGG
Outline: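 Ligand-free nuclear receptor dimers were bound for 1 h to custom Agilent 4×180K protein-binding microarrays. Detection used antibodies against each partner (one per run). Binding z-scores rest on regression-normalized fluorescence, with random background probes as the reference.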

Sequence | PBM binding z-score
CCTACTGGGTCATCAGGTCATTGATATCAACGTT | 5.07
TAGACTAGGTCATGGGCCAGTATACCACGCGAAC | 3.79
TCTTGTAAATCAAGCAGGTTAAGAAAGCCTGAGT | 0.0304
TCATATAGCTAATACAGGTGAAAGTCGGCATCTA | 0.298
GTAGACAGGTGAAACGCAGGTAACTCAGGGTGGC | 0.896
CAGCCTAGGTCAGGGCCAGTATCGGAGGAACGTT | 3.16
ATCTCTAGGTAAGACTCTGTTCAGTGAAGAACGC | -0.0818
TCGAGTAGGTTAGGTGCATTCAGAATGGCGTCGA | -0.25
TCATCTAGGTAAATGCTAGGTGAAAGTCCGATCT | 0.279
CCGAGTAGGTTATGCGGCATTCAGGCAACGGTGA | 0.0373
TCTTGTAGATCAACAGGATGTTAAGAAAGATCGA | 0.136
TCGAGTAGGTCAGTCGGGGCATTCAGCCAACATA | 2.49
CCTACTGGGCCAAAAAGGTTATTGATGCCGATAA | 0.788
CGTCCAAGGTCACAGGTCAGTGAAGAGATGACGG | 6.75
TCATATAGGTAGAAGGTGAAAGTCGGTGTGGTAA | 0.662
ATCGAAAGGTCGAGGTAAGTATAGAGAAAGGGAA | 4.25
CGTCCAAGGTCAGCAGGTCAGTGAGAGCGACGTG | 6.35
TCATATAGGGAAAAGGTGAAAGTCGGTGTGGTAA | 1.27
ACTATTAGTTGACTTAGGGCAACCAATACGACGC | 0.838
ACTAGCAGGCCAAGCGTCACTCAAGATTAGTCCG | -0.358
AATACAGGGTCATCGTAGGCCTGAGTACGCACAG | 5.59
ACTATTAGTTGACTTATGGCAACCGATACGACGC | 0.814
